Counter-ions that a name gives are not always drawn. ± gives the standard deviation of the averaged measurements. Over roughly 2,000 compounds, “relative cell viability vs DMSO, compound + 0.2 uM CuET” has its median near 1; the lowest 2% begin near 0.25. This is one part of a sample in which the lowest values are shown more often than they occur.

This test deals with TE10. Put plainly: relative cell viability vs DMSO, compound + 0.2 uM CuET (fraction); TE10 is an esophageal squamous carcinoma line; higher = less cytotoxic. The note with it: 2 µM; co-treatment: CuET (bis(diethyldithiocarbamate)copper) 0.2 uM; 48 h. The method, then:
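TE10 ESCC cells (1,000/well, 384-well plates) were treated with Selleck bioactive library compounds at 2 uM combined with 0.2 uM CuET (copper diethyldithiocarbamate) for 48 h. Viability was read by CellTiter-Glo and expressed relative to DMSO wells. Two technical replicates (A, B).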
Take `O=C1NC(=NCc2cccs2)S/C1=C\c1ccc2ncccc2c1`: the relative cell viability stood at 1.12 ± 0.078. In the case of `CC(Oc1cc(-c2cnn(C3CCNCC3)c2)cnc1N)c1c(Cl)ccc(F)c1Cl` [(S)-crizotinib], the relative cell viability was found to be 1.12 ± 0.028. Turning to `CC(C)(C)C(=O)OCOP(=O)(COCCn1cnc2c(N)ncnc21)OCOC(=O)C(C)(C)C` [Adefovir Dipivoxil], the relative cell viability was 1.02 ± 0.035. As to `Cc1cc(Nc2cc(CN3CCOCC3)c3nc(C)c(Cc4ccc(Cl)cc4F)n3n2)n[nH]1`, the relative cell viability stood at 0.92 ± 0.046. Consider `O=C1C(c2c(O)[nH]c3ccccc23)=Nc2ccccc21` [Indirubin], for which the relative cell viability was 0.978 ± 0.15. With `CC(C)C[C@H](NC(=O)CNC(=O)c1cc(Cl)ccc1Cl)B1OC(=O)CC(CC(=O)O)(C(=O)O)O1` (some centres not stated), the relative cell viability came to 0.818 ± 0.048. Consider `O=C1N=C(O)NC1(c1ccccc1)c1ccccc1` [Phenytoin sodium], for which the relative cell viability is 0.961 ± 0.045.

For the compound `CCN(CC)Cc1ccc2cc(COC(=O)Nc3ccc(C(=O)NO)cc3)ccc2c1` [Givinostat (ITF2357)], the relative cell viability is 0.192 ± 0.018. For `CCN(CC)CCNC(=O)c1ccc(N)cc1` [Procainamide HCl], the relative cell viability turned out to be 0.957 ± 0.026. As for `COc1ccc(Cn2ccc3ccc(C(=O)NO)cc32)cc1`, the figure is 0.685 ± 0.085; as for `C=CC(=O)N1CCN(C(=O)CNc2cc(I)c(Cl)cc2O)CC1` [K-Ras(G12C) inhibitor 12], 1.06 ± 0.13; as for `C=CC(C)(C)c1cc(C=CC(=O)c2ccc(O)cc2)c(OC)cc1O` [Licochalcone A], 1.008 ± 0.0053.

On to `CN1CC[C@@H](c2c(O)cc(O)c3c(=O)cc(-c4ccccc4Cl)oc23)[C@@H]1CO`, for which the relative cell viability was 0.7 ± 0.044.

`CNC(=O)c1c(F)cccc1Nc1nc(Nc2cc3c(cc2OC)CCN3C(=O)CN(C)C)nc2[nH]ccc12`: the relative cell viability came to 1.06 ± 0.1. As for `CC1(C)O[C@@H]2C[C@H]3[C@@H]4CCC5=CC(=O)CC[C@]5(C)[C@@]4(F)[C@@H](O)C[C@]3(C)[C@]2(C(=O)CCl)O1` [Halcinonide], the figure is 0.905 ± 0.0084; as for `NC(=O)c1ccc(-c2nc(-c3ccc4c(c3)OCCO4)c(-c3ccccn3)[nH]2)cc1`, 0.996 ± 0.12; as for `C/C(=C\C(=O)Nc1ccccc1C(=O)O)c1ccc2ccccc2c1`, 1.14 ± 0.058.

As for `CC(C)N(CCC(=O)c1ccc2ccccc2c1)Cc1ccccc1`, the relative cell viability was 0.1814 ± 0.0002. As for `CC(COc1ccccc1)N(CCCl)Cc1ccccc1` (configuration not stated) [Phenoxybenzamine HCl], the figure is 1.07 ± 0.07; as for `Cn1cc(-c2ccc3c(c2)CCN3C(=O)Cc2cccc(C(F)(F)F)c2)c2c(N)ncnc21`, 0.897 ± 0.087; as for `CN(C)CCN1C(=O)c2cccc3cc(N)cc(c23)C1=O` [Amonafide], 1.042 ± 0.0065.

As to `COc1ccc(C2=NC(c3ccc(Cl)cc3)C(c3ccc(Cl)cc3)N2C(=O)N2CCNC(=O)C2)c(OC(C)C)c1` (configuration not stated) [Nutlin-3a], the relative cell viability is 1.149 ± 0.0057. With `COc1ccc(C2=NC(c3ccc(Cl)cc3)C(c3ccc(Cl)cc3)N2C(=O)N2CCNC(=O)C2)c(OC(C)C)c1` (configuration not stated) [Nutlin-3b], the relative cell viability is 1.17 ± 0.094.

For `O=C(Oc1cc(S(=O)(=O)c2ccccc2)ccc1[N+](=O)[O-])c1ccc(Cl)cc1`, the relative cell viability amounted to 1.04 ± 0.07. Regarding `Nc1ccc(-c2ccc3ncc4ccc(=O)n(-c5cccc(C(F)(F)F)c5)c4c3c2)cn1` [Torin 2], the relative cell viability was 0.569 ± 0.16. As for `COc1ccc(-c2ccc3ncc4c(c3c2)n(-c2ccc(N3CCNCC3)c(C(F)(F)F)c2)c(=O)n4C)cn1`, the figure is 0.104 ± 0.0046; as for `COc1cc(-c2cc(-c3ccc(N4CCNCC4)cc3)cnc2C)cc(OC)c1OC`, 0.87 ± 0.053. Regarding `Cc1c(NC(=O)c2ccc(C(C)(C)C)cc2)cccc1-c1cn(C)c(=O)c(Nc2ccc(C(=O)N3CCOCC3)cc2)n1`, the relative cell viability is 1.04 ± 0.046. With `Cc1ccccc1C(=O)Nc1ccc(C(=O)N2CCCC(O)c3cc(Cl)ccc32)c(C)c1` (configuration not stated) [Tolvaptan], the relative cell viability stood at 1.05 ± 0.075. `CNCc1ccc(-c2[nH]c3cc(F)cc4c3c2CCNC4=O)cc1`: the relative cell viability was determined as 1.3 ± 0.098. On to `C=C(C)[C@@H]1CC[C@]2(C(=O)O)CC[C@]3(C)[C@H](CC[C@@H]4[C@@]5(C)CC[C@H](O)C(C)(C)[C@@H]5CC[C@]43C)[C@@H]12` [Betulinic acid], for which the relative cell viability came out at 0.945 ± 0.13. For the compound `CS(=O)(=O)Nc1ccc([N+](=O)[O-])cc1Oc1ccccc1` [Nimesulide], the relative cell viability was determined as 1.08 ± 0.044.

On to `O=[N+]([O-])c1ccc2c(c1)S(=O)(=O)C=C2` [Stattic], for which the relative cell viability worked out at 0.204 ± 0.018. In the case of `CC(C)=CCCC(C)(OC1OC(COC2OCC(O)C(O)C2O)C(O)C(O)C1O)C1CCC2(C)C1C(O)CC1C3(C)CCC(OC4OC(CO)C(O)C(O)C4O)C(C)(C)C3CCC12C` (configuration not stated) [Gynostemma Extract], the relative cell viability was found to be 1.04 ± 0.076.

As to `COC(=O)CCSCc1ccc(-c2onc(C)c2NC(=O)OC(C)c2ccccc2Cl)cc1` (configuration not stated), the relative cell viability is 0.919 ± 0.024. As for `CCCCN1CCCCC1C(=O)Nc1c(C)cccc1C` (configuration not stated) [Bupivacaine HCl], the figure is 1.03 ± 0.16; as for `CCN=C1N[C@@H]2[C@@H](O)[C@H](O)[C@@H](CO)O[C@@H]2S1` [Thiamet G], 1.16 ± 0.065. For `Cn1cc(CNCC2CCN(c3ncc(C(=O)NO)cn3)CC2)c2ccccc21`, the relative cell viability is 0.171 ± 0.017. In the case of `CN1CCc2c(c3ccccc3n2Cc2ccc(C(=O)NO)cc2)C1` [Tubastatin A], the relative cell viability stood at 1.375 ± 0.0024. Regarding `COc1cc(C(=O)NS(=O)(=O)c2ccccc2C)ccc1Cc1cn(C)c2ccc(NC(=O)OC3CCCC3)cc12` [Zafirlukast], the relative cell viability is 1.08 ± 0.019. As for `CN1CCc2c(c3ccccc3n2Cc2ccc(C(=O)NO)cc2)C1` [Tubastatin A HCl], the figure is 0.979 ± 0.011. `CCCCCCCCCCCCCCCC(=O)OCC(O)C1OC(=O)C(O)=C1O` [L-Ascorbyl 6-palmitate]: the relative cell viability came out at 1.02 ± 0.04.

Regarding `C[C@@H]1[C@H](O)[C@@H](C)/C=C/C=C/C=C/C=C/C=C/C=C/C=C/[C@H](O[C@@H]2O[C@H](C)[C@@H](O)[C@H](N)[C@@H]2O)C[C@@H]2O[C@](O)(C[C@@H](O)C[C@@H](O)[C@H](O)CC[C@@H](O)C[C@@H](O)CC(=O)O[C@H]1C)C[C@H](O)[C@H]2C(=O)O` [Amphotericin B], the relative cell viability is 1.13 ± 0.11.

In the case of `COc1c/c(=C2\C=c3ccccc3=N2)[nH]/c1=C\c1[nH]c(C)cc1C` [Obatoclax Mesylate (GX15-070)], the relative cell viability stood at 0.354 ± 0.035. As for `Brc1ccc(C2CN3CCSC3=N2)cc1` (single isomer, unassigned; (-)) [(-)-p-Bromotetramisole Oxalate], the relative cell viability stood at 1.33 ± 0.11.

On to `Cc1cc(=O)oc2c(C=O)c(O)ccc12`, for which the relative cell viability came to 1.24 ± 0.086. Take `O=C(O)c1ccccc1` [Benzoic Acid]: the relative cell viability turned out to be 1.1 ± 0.072. As for `CN(NC(=O)CC(=O)NN(C)C(=S)c1ccccc1)C(=S)c1ccccc1` [Elesclomol (STA-4783)], the figure is 0.0573 ± 0.0087; as for `O=C(O)CCNC(=O)c1ccccc1` [Betamipron], 1.014 ± 0.0048.

On to `O=C(Nc1ccc2c(O)cc(S(=O)(=O)O)cc2c1)Nc1ccc2c(O)cc(S(=O)(=O)O)cc2c1`, for which the relative cell viability was 1.04 ± 0.058. As for `COc1ccc(Oc2cc(C)c(-c3csc(NC(=O)c4ccncc4)n3)c(C)c2)cc1`, the relative cell viability worked out at 0.89 ± 0.15. With `O=C(/C=C/c1ccc(O)c(O)c1)O[C@@H]1C[C@](O)(C(=O)O)C[C@@H](O)[C@H]1O` [Chlorogenic Acid], the relative cell viability turned out to be 1.1 ± 0.11.

On to `CC1(C)S[C@@H]2[C@H](NC(=O)[C@H](N)c3ccc(O)cc3)C(=O)N2[C@H]1C(=O)O` [Amoxicillin], for which the relative cell viability was 0.42 ± 0.49. In the case of `CC1(C)S[C@@H]2[C@H](NC(=O)[C@H](N)c3ccc(O)cc3)C(=O)N2[C@H]1C(=O)O` [Amoxicillin Sodium], the relative cell viability was determined as 1.06 ± 0.069. As for `C=CC(=O)Nc1cccc(Nc2nc(Nc3ccc(OCCOC)cc3)ncc2F)c1`, the figure is 0.892 ± 0.11; as for `O=S(=O)(c1ccccc1)N(CC(F)(F)F)c1ccc(C(O)(C(F)(F)F)C(F)(F)F)cc1`, 1 ± 0.084; as for `CC(C)(O)C1CCC(C)(C2C(O)CC3(C)C4CC(OC5OC(CO)C(O)C(O)C5O)C5C(C)(C)C(OC6OCC(O)C(O)C6O)CCC56CC46CCC23C)O1` (configuration not stated) [Astragaloside A], 1.15 ± 0.069.

Consider `O=C(/C=C/c1ccc(CN(CCO)CCc2c[nH]c3ccccc23)cc1)NO` [LAQ824 (Dacinostat)], for which the relative cell viability worked out at 0.145 ± 0.0072.

For the compound `OCc1c[nH]c2ccccc12` [Indole-3-carbinol], the relative cell viability is 1.1 ± 0.11. For `O=C(O)CCCc1c[nH]c2ccccc12` [3-Indolebutyric acid (IBA)], the relative cell viability amounted to 1.12 ± 0.072.

In the case of `CC1(C)CCCC2(C)C1CCC1(C)OC(=O)CC12` (configuration not stated) [Sclareolide], the relative cell viability was found to be 1.05 ± 0.085. On to `O=S(=O)(NCCNCC=Cc1ccc(Br)cc1)c1cccc2cnccc12`, for which the relative cell viability amounted to 1.12 ± 0.058. Take `CCN(CC)C(=S)SSC(=S)N(CC)CC` [Disulfiram]: the relative cell viability is 0.0338 ± 0.0054. As for `Cn1cc(-c2[nH]c3cc(NC(=O)[C@H](N)C4CCCCC4)cc4c3c2C=NNC4=O)cn1`, the relative cell viability was determined as 0.702 ± 0.016.

In the case of `NC(=O)C1CCCc2c1[nH]c1ccc(Cl)cc21` (configuration not stated) [EX 527 (Selisistat)], the relative cell viability was determined as 1.15 ± 0.033. As for `CC(C)c1cc2c(N3CCN(C4=NCC(C)(C)S4)CC3)ncnc2s1` [MI-3 (Menin-MLL Inhibitor)], the figure is 0.972 ± 0.023; as for `CC1(C)CCC2=C(O1)c1ccccc1C(=O)C2=O` [Beta-Lapachone], 0.246 ± 0.051. As for `CC1=CC(=O)c2ccccc2C1=O` [Menadione], the figure is 0.671 ± 0.13; as for `C=CC(=O)Nc1cc(Nc2nccc(-c3c[nH]c4ccccc34)n2)c(OC)cc1N(C)CCN(C)C`, 0.476 ± 0.0093. On to `Cc1ccc(-n2[nH]c(C)c(N=Nc3cccc(-c4cccc(C(=O)O)c4)c3O)c2=O)cc1C` [Eltrombopag Olamine], for which the relative cell viability was determined as 1.145 ± 0.0091.

As for `Cc1ccc(-n2[nH]c(C)c(N=Nc3cccc(-c4cccc(C(=O)O)c4)c3O)c2=O)cc1C` [Eltrombopag], the relative cell viability came to 1.04 ± 0.1. Regarding `OC(CC1c2ccccc2-c2cncn21)C1CCCCC1` (configuration not stated), the relative cell viability was 1.13 ± 0.055. Consider `C#Cc1cccc(Nc2ncnc3cc(OCCOC)c(OCCOC)cc23)c1` [Erlotinib], for which the relative cell viability was found to be 0.996 ± 0.091.

Regarding `C#Cc1cccc(Nc2ncnc3cc(OCCOC)c(OCCOC)cc23)c1` [Erlotinib HCl (OSI-744)], the relative cell viability came out at 1.18 ± 0.1. With `C#Cc1cccc(Nc2ncnc3cc(OCCOC)c(OCCO)cc23)c1`, the relative cell viability turned out to be 1.02 ± 0.013. `C#Cc1cccc(Nc2ncnc3cc(OC)c(OCCCCCCC(=O)NO)cc23)c1`: the relative cell viability was 0.182 ± 0.024. Take `CN(C)C(=O)c1ccc(S(=O)(=O)c2ccc(NC(=O)C(C)(O)C(F)(F)F)c(Cl)c2)cc1` (configuration not stated): the relative cell viability is 1.2 ± 0.14.

Values taken from the supplement of paper PMC10670038.
